Screens: PubChem BioAssay, National Center for Advancing Translational Sciences (NCATS)
HP1b chromo inh = inhibitors of HP1-beta chromodomain binding to methylated histone tails; AlphaScreen HP1-beta / biotin-H3K9me3 peptide binding; Potency, µM (highest dose often 114 µM), usual class: inhibitors; hit rate 0.56% among 390,000; note: nearly all actives have a fitted effect of over 70% in size
Target sequence (P83916 whole entry, looked up): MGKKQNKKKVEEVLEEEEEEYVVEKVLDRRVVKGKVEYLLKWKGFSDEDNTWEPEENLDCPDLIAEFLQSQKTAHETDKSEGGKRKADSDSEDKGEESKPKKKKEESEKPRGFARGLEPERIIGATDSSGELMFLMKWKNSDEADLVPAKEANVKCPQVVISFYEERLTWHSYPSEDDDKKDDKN
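AlphaScreen: HP1-beta (50 nM) preformed 30 min with biotin-H3(1-18)K9me3 peptide (50 nM) in PBS pH 7.4, 0.01% Tween-20. Compound added for 30 min at RT, then streptavidin donor/nickel chelate acceptor beads (10 ug/mL) for 30 min.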
JMJD2A Tudor inh = JMJD2A Tudor domain (human) inhibition; O75164; hit rate 4.4% among 390,000; AlphaScreen JMJD2A-Tudor / H3K4me3 peptide binding; Potency, µM (top dose mostly 114 µM), most hits filed as inhibitors; note: nearly all actives have a fitted effect of over 50% in size
BAZ2B block = BAZ2B (human) inhibition. Q9UIF8. AlphaScreen BAZ2B-H3K14Ac peptide displacement. Potency, µM (highest dose often 114 µM), most hits filed as inhibitors. hit rate 4.4% among 360,000. AID 504333; note: nearly all actives have a fitted effect of over 60% in size
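AlphaScreen displacement: compounds (up to 110uM) incubated 30 min at room temperature with a preformed 50 nM BAZ2B/50 nM biotinylated H3K14Ac peptide complex in PBS pH 7.4 with Tween-20. Donor and acceptor beads at 10 ug/mL final added, 20 min light-protected before reading.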
L3MBTL1 inh = L3MBTL1 (human) inhibition | AlphaScreen L3MBTL1–H3K9me1 peptide binding | Potency, µM (titrated, usually from 57.1 µM), hits mostly inhibitors | Q9Y468 | hit rate 0.66% among 230,000 | AID 485360; note: nearly all actives have a fitted effect of over 60% in size
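Read-out is AlphaScreen signal from streptavidin donor and nickel chelate acceptor beads (10 ug/mL final each) bridging L3MBTL1 (50 nM) and biotinylated K9-monomethylated H3(1-15) peptide (75 nM), after 30 min compound exposure at room temperature.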
PLK1 PBD block = blocks phosphopeptide binding to human PLK1 polo-box domain; P53350; Plk1 PBD binding of FITC phosphopeptide, fluorescence polarization; Potency, µM, hits mostly inhibitors; hit rate 2.8% among 360,000; AID 720504; note: series mostly up to about 57 µM; nearly all actives have a fitted effect of over 65% in size
VDR inhibitor = blocks the human vitamin D receptor; P11473; VDR-SRC2-3 peptide fluorescence polarization, 2 h; Potency, µM, most hits filed as inhibitors; hit rate 0.93% among 400,000; AID 504847
Target sequence (P11473 whole entry, looked up): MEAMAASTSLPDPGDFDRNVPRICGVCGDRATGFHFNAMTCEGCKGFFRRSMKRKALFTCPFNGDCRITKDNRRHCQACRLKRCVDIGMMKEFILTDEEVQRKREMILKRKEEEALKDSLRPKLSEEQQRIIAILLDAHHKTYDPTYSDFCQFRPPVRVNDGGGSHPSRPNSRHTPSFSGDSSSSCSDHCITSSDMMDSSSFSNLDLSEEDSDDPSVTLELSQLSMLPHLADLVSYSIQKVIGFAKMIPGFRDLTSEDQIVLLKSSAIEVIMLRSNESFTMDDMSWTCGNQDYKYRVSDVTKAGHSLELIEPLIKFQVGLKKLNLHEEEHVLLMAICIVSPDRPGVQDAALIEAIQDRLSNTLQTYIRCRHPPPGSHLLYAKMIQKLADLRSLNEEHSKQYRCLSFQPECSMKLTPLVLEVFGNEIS
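Two reagent solutions held at 4 deg C in the dark were dispensed, compounds pinned at 23 nl, and the mixture incubated 2 h at room temperature. Read-out: fluorescence polarization of VDR–SRC2-3 peptide binding.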
A number is an active result; i = inactive; ? = inconclusive; nt = no result shown; [ ] = another dose, or the depositor's remark. Sampled rows, rich in hits. Any-hit rate of the full collection: about 6.9%. Calls come from the whole dose curve; as a rule, active = well fitted curve in the direction sought with a large enough effect; inconclusive = small, poorly fitted or top-dose-only effect, or another doubt; inactive = no such curve, though single readings can be large; an effect the other way counts as inactive or inconclusive.

SMILES | HP1b chromo inh | JMJD2A Tudor inh | BAZ2B block | L3MBTL1 inh | PLK1 PBD block | VDR inhibitor
CCCCN1C(=O)C(C(=O)OCc2ccccc2)CC2=C1CCCC2=O (stereo not drawn) | i | i | nt | nt | i | i
COc1ccccc1CNc1cc(-c2ccccc2)nc2nncn12 | i | i | i | nt | nt | i
CCOc1ccc(C2C(C(=O)c3ccco3)=C(O)C(=O)N2CCCn2ccnc2)cc1 (stereo not drawn) | i | 45µM | i | i | i | i
CCN(C(=O)CSc1nc2ccccc2n1CC(=O)NCc1ccc(OC)cc1)c1ccccc1 | i | i | i | nt | nt | i
CC(C)(CN1CCCC1)NS(=O)(=O)c1ccc(Cl)cc1 | i | i | i | nt | i | i
Cc1ccc(C(=O)NC(c2ccco2)c2cc(Cl)c3cccnc3c2O)cc1 (stereo not drawn) | nt | i | nt | nt | nt | nt
CCCOc1ccc(C2=CSC3=NCCN23)cc1[N+](=O)[O-] | i | ? | i | nt | 30µM | ?
O=C(Nc1ccc(Oc2ccc3ccccc3c2)cc1)c1ccco1 | i | i | i | nt | i | i
Cc1cc2c(SCC(=O)Nc3ccccc3O)ncnc2s1 | i | i | nt | nt | 29.9µM | i
CCOc1ccccc1NC(=O)CSC1=Nc2ccccc2C2=NC(CC(=O)NC3CCCCC3)C(=O)N12 (stereo not drawn) | i | i | i | nt | nt | i
Nc1ccc2oc(-c3cc(Br)ccc3Cl)nc2c1 | i | ? | i | i | 29.9µM | i
Cc1ccc(-c2cc(-c3ccccc3)c(C#N)c(N)n2)o1 | ? | ? | ? | i | 21µM | ?
O=C(NCCc1c[nH]c2ccccc12)c1ccc2nc[nH]c2c1 | i | i | 50.1µM | ? | i | i
CC1CCc2nc(NC(=O)C3CCCO3)sc2C1 (stereo not drawn) | i | i | i | nt | 24µM | i
CCN(CC)c1ccc(NC(=O)COC(=O)CCC(=O)c2cccs2)cc1 | ? | ? | 45µM | i | i | i
Cc1cc(=O)[nH]c(NN=Cc2cc(Br)ccc2O)n1 | i | 79.4µM | nt | nt | i | i
COc1ccc(-n2nc(-c3ccc(C)cc3)c3cnc4cc(F)c(F)cc4c32)cc1 | i | i | nt | nt | nt | i
COc1ccc(OC)c(N(CCN2C(=O)c3ccccc3C2=O)C(=O)C2CCC(=O)C2C)c1 (stereo not drawn) | nt | nt | nt | nt | i | nt
C=CCNC1=C2C[C@@H](C)C[C@H](OC)[C@H](O)[C@@H](C)/C=C(\C)[C@H](OC(N)=O)[C@@H](OC)/C=C/C=C(\C)C(=O)NC(=CC1=O)C2=O | nt | nt | nt | nt | nt | i
Cc1ccc(C(=O)N2CCN(c3ccc(F)cc3)CC2)cc1S(=O)(=O)N1CCCCC1 | i | i | i | nt | i | i
S=c1[nH]c(-c2ccc(Cl)cc2)cs1 | i | ? | 44.7µM | ? | 9.47µM | ?
COc1ccc(Cc2nnc(NCCO)[nH]c2=O)cc1OC | i | ? | i | nt | 5.97µM | ?
CCN(CC)CCCNC(=O)/C(=C\c1cccn1C)NC(=O)c1cccs1 | i | i | ? | i | i | i
O/N=C/c1ccccc1Oc1ccc(Cl)cc1 | i | ? | i | i | 8.4µM | ?
COc1ccc(CN2CCN(S(=O)(=O)c3ccc(F)cc3)CC2)cc1OC | ? | 3.2µM | 32µM | i | i | i
SMILES | HP1b chromo inh | JMJD2A Tudor inh | BAZ2B block | L3MBTL1 inh | PLK1 PBD block | VDR inhibitor
c1ccc(NNC2=NCCS2)cc1 | ? | 4µM | i | nt | i | i
Cc1ccc(C(=O)NCCCn2ccnc2)cn1 | i | i | 50µM | nt | i | i
CCOC(=O)C1CCCN(Cc2ccccc2C)C1 (stereo not drawn) | ? | 5.01µM | 70.8µM | nt | i | i
O=C(Nc1nc2ccc(Cl)cc2s1)c1ccc(Br)o1 | i | ? | i | i | i | i
O=C(Nc1ccccc1)c1cc2c(-c3ccccc3)nn(-c3ccccc3)c2s1 | i | i | i | nt | nt | i
FC(F)(F)c1cnc(C(c2ccccc2)c2ncn[nH]2)c(Cl)c1 (stereo not drawn) | i | i | i | i | i | i
CCOC(=O)/C(C#N)=N/Nc1c(C)n(C)n(-c2ccccc2)c1=O | i | i | 79µM | nt | i | i
O=C1N=C(N2CCN(c3ccccc3)CC2)S/C1=C/c1cccs1 | i | i | i | ? | i | i
O=C1c2ccccc2C(=O)c2c(NCCc3ccc(O)cc3)ccc(NCCc3ccc(O)cc3)c21 | nt | nt | nt | nt | nt | i
CC(=O)Nc1cccc(C(=O)OCC(=O)NC(C)c2ccc(F)cc2)c1 (stereo not drawn) | i | i | i | i | i | i
CC(=O)Nc1cc(=O)c2cccnc2[nH]1 | i | 50µM | nt | nt | ? | i
C=Cc1ccc(Cn2c(C(=O)O)c(CNCc3cc(OC)ccc3OC)c3ccc(C)cc32)cc1 | i | i | i | nt | nt | i
CN(C)CCNC(=O)Cc1ccc(NC(=O)N2CCCCc3ccccc32)cc1 | i | i | i | nt | nt | i
O=Nc1c(O)n(Cc2ccc(Cl)cc2Cl)c2ccccc12 | i | ? | 44.7µM | i | i | i
COc1ccc(C(c2nnnn2C2CCCC2)N2CCN(C3CCCC3)CC2)cc1OC (stereo not drawn) | i | 56µM | i | i | i | i
O=C(NCc1ccco1)c1cccnc1-c1nc2ccccc2s1 | ? | 79.4µM | i | i | 23.8µM | ?
Cc1cccc(C(=O)NC(=O)Nc2ccc(-n3nc(C(F)(F)F)cc3C(F)(F)F)cc2)c1 | i | i | i | nt | nt | i
CCC1(C)CN=C(c2ccccc2)NC1 (stereo not drawn) | i | 35µM | nt | nt | i | i
O=C(O)c1ccc(-c2ccccc2C(F)(F)F)s1 | nt | nt | nt | nt | nt | 126µM
Cc1c(Cl)cccc1Nc1n[nH]c(=S)s1 | 50.1µM | 11.2µM | nt | nt | ? | i
CSc1nsc(SC)c1C(=O)NCCNS(=O)(=O)c1ccc(C)cc1 | i | i | 50µM | i[11.4 µM] | i | i
CCOC(=O)c1[nH]cnc1C(=O)Nc1ccncc1 | i | 28µM | 50µM | nt | i | i
CCc1ccc(C2CC(=O)N(c3cccc(C(F)(F)F)c3)C3=C2C(=O)OC3)cc1 (stereo not drawn) | i | i | i | nt | nt | i
CCC(C(=O)Nc1ccc2c(c1)OCCO2)n1c(=O)[nH]c2ccccc2c1=O (stereo not drawn) | i | i | i | nt | i | i
COc1cc(C2C(=O)N(C3CCCCC3)CC(=O)N2CCC2=CCCCC2)ccc1OC(C)C (stereo not drawn) | i | i | i | nt | nt | i
CCc1cc(C(=O)Nc2sc(C)c(CC)c2C#N)no1 | i | i | i | nt | nt | 79.4µM
CC(=O)N1CN(CCCn2ccnc2)Cc2c1sc1c2CCCC1 | i | i[11.4 µM] | ? | i | ? | i
